Reference: PubChem BioAssay AID1508625 (Wald Lab, School of Medicine, Case Western Reserve …, 2021)

Assay: small molecules boosting NK-mediated OVCAR3 lysis – imaging, primary NK cells, calcein-AM imaging, primary screen (AID 1508625);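 also: compound given to NK cells 16 h before adding targets at 1.5 to 1 ratio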;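 as to z-score: more negative robust z means stronger NK killing of tumor cells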
Details: OVCAR3 lysis by primary NK cells, at 5 µM; z-score: measured here: robust Z-score, single-point normalisation

| SMILES | corrected activity, negative = more killing [%] | z-score |
| --- | --- | --- |
| COc1cc(C=Nc2ccc(Oc3ccccc3)cc2)ccc1OC(C)=O | -3.39 | -1.34 |
| O=C(c1ccc2c(=O)n(Cc3ccco3)c(=S)[nH]c2c1)N1CCOCC1 | -3.78 | -1.2 |
| Cc1ccc(NC(=O)CCNC(=O)Cn2cnc3ccccc3c2=O)c(Br)c1 | -0.469 | -0.149 |
| CCc1ccc(-n2c(C)nc3cc(C(=O)NCc4cccnc4)ccc32)cc1 | -5.32 | -1.43 |
| COc1cc([N+](=O)[O-])ccc1N1C(=O)C2C3C=CC(CC3)C2C1=O (stereo not drawn) | 0.65 | 0.231 |
| O=C(c1ccc([N+](=O)[O-])cc1)N1N=C(C2CC2)CC1(O)C(F)F (stereo not drawn) | -2.43 | -1 |
| Cc1occc1C(=O)N1N=C(C2CC2)CC1(O)C(F)(F)F (stereo not drawn) | -2.75 | -1.13 |
| Cc1cc(N2CCN(C(=O)c3cccc(F)c3F)CC2)c(F)cc1[N+](=O)[O-] | -4.4 | -1.92 |
| COCCNC(=O)c1ccc2snnc2c1 | -3.88 | -1.16 |
